TGFb inhibitor: blocks TGF-b signaling; HepG2 CAGA-GFP TGF-b/SMAD3 reporter, GFP fluorescence, 18 h; TGF-beta stimulated, 500 pg/mL final; Potency, µM (series often up to 46.1 µM), hits mostly inhibitors; AID 588855; actives 1.2% (n = 410,000); note: nearly all actives have a fitted effect of over 65% in size
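GFP signal (ex488/em500-530) from TGF-beta-stimulated HEPG2 CAGA-GFP cells, 500 pg/mL final, 18 h at 37 degrees C in DMEM plus 1% FBS, normalized to unstimulated and DMSO-stimulated controls.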
ATXN2 expr inh: reduces ATXN2 reporter expression in HEK-293 cells; Potency, µM (top dose mostly 57 µM), most hits filed as inhibitors; HEK-293 ATXN2-luciferase reporter, luminescence, 24 h; actives 0.72% (n = 360,000); note: nearly all actives have a fitted effect of over 55% in size
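ATXN2-luciferase reporter cells (luciferase flanked by upstream and downstream ATXN2 gene portions) were treated 24 h at 37 °C with compounds at up to 57 uM. SteadyGlo luminescence gave expression; GF-AFC fluorescence gave viability.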
HT1080 IDH1KD tx: toxicity to HT-1080 IDH1 knockdown cells (counter line). actives 2% (n = 360,000). AID 686971. Potency, µM (titrated, usually from 46.1 µM), actives largely listed as cytotoxic. HT-1080 IDH1 knockdown viability, ATP luminescence, 48 h
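In this qHTS, HT-1080 cells depleted of IDH1 are exposed for 48 h at 37 °C to compound titrations. Toxicity is scored from CellTiter-Glo luminescence, with DMSO as full viability and medium alone as none.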
S2 tox: viability counter-screen for ATXN expression inhibitors; S2 cells (HEK-293 line with an ATXN2-luciferase reporter) viability, CellTiter-Fluor protease fluorescence, 24 h; Potency, µM (top dose mostly 56.7 µM), hits mostly cytotoxic; actives 0.49% (n = 400,000); note: nearly all actives have a fitted effect of over 40% in size
HepG2 tox: kills HepG2 cells in TGF-b inhibitor counter-screen; HepG2 CAGA-GFP viability, ATP luminescence, 18 h; Potency, µM (highest dose often 46.1 µM), usual class: cytotoxic; actives 0.76% (n = 410,000); AID 588856
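CellTiter-Glo luminescence gave cytotoxicity after 18 hours at 37 degrees C. The cells were HepG2 CAGA-GFP in 1% FBS DMEM, stimulated with 500 pg/mL TGF-beta after compound addition. %Activity was normalised to no-cell wells (complete cell-killing) and DMSO (no toxicity), and curves were fitted and classified.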
HT1080-NT tox: kills 2HG-producing HT-1080-NT fibrosarcoma cells. HT-1080-NT fibrosarcoma viability, CellTiter-Glo ATP luminescence, 48 h. Potency, µM (doses to about 46.1 µM), usual class: cytotoxic. actives 1.6% (n = 360,000);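 note: NT is the 2HG producing partner of a matched IDH1 knockdown line; nearly all actives have a fitted effect of over 55% in size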
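Toxicity toward the 2HG-producing NT line was scored as %Activity, normalised to DMSO and no-cell wells, from CellTiter-Glo luminescence after 48 hours' treatment.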
Numbers stand for hits; 0 = inactive; ? = inconclusive; - = not tested or not shown; ! = not active in a repeat; [ ] = remark or other dose. A selection: hits, their analogues and other compounds. The true share with any hit is near 3.8%. Calls come from the whole dose curve; as a rule, active = well fitted curve in the direction sought with a large enough effect; inconclusive = small, poorly fitted or top-dose-only effect, or another doubt; inactive = no such curve, though single readings can be large; an effect the other way counts as inactive or inconclusive.

SMILES	TGFb inhibitor	ATXN2 expr inh	HT1080 IDH1KD tx	S2 tox	HepG2 tox	HT1080-NT tox
CCCCC/C=C\C/C=C\CCCCCCCC(=O)NC(C)c1ccccc1 (stereo not drawn)	-	0	-	0	-	-
CCCCN(CCCNC(=O)C1CCN(C(=O)c2cc3sccc3n2C)CC1)Cc1ccccc1	?	?	?	0	0	18.4µM
O=[N+]([O-])c1cc(S(=O)(=O)Nc2ccccc2)ccc1NCc1ccccc1	?	0	0	0	0	0
COc1ccccc1-c1cc(C(F)(F)F)nc(S(=O)(=O)CCCC(=O)Nc2cccnc2Cl)n1	?	?	25.9µM	?	0	14.6µM
Cc1cc(C)c(C)c(S(=O)(=O)NC2CCN(Cc3ccccc3)CC2)c1C	?	0[11.3 µM]	16.4µM	0	0	?
CC(C)c1cnc2c(c1SCC(=O)N1CCCCC1)c(=O)n(C)c(=O)n2C	0	-	-	-	0	-
CCCc1cc(NCCCn2ccnc2)n2nc(C)c(-c3ccccc3)c2n1	0	0	13µM	0	0	?
Cc1sc2cc3c(c(C(=O)c4ccccc4)[n+]2c1C)-c1cccc2cccc-3c12	?	10.6µM	8.2µM	?	0	8.2µM
CCN1CCN(c2ccc(Nc3cc(N(C)C(=O)Nc4c(Cl)c(OC)cc(OC)c4Cl)ncn3)cc2)CC1	-	0	-	-	-	-
CCC[n+]1c(/C=C/c2c(OC)cc(OC)cc2OC)ccc2ccccc21	0	-	-	-	0	-
O=C(Nc1ccccc1)c1ccc(-n2nncc2-c2ccccc2)cc1	0	-	-	-	0	-
O=C1/C(=C\c2ccccc2)CCc2c1[nH]c1ccccc21	0	0	11.6µM	0	0	7.31µM
COc1ccc(C(=O)NCC(c2ccco2)S(=O)(=O)c2cccs2)cc1 (stereo not drawn)	0	-	-	-	0	-
COc1ccc(NC(=O)/C(Cl)=C(/Cl)S(=O)Cc2ccccc2Cl)cn1 (stereo not drawn)	3.5µM	0.84µM	16µM	0.6µM	11µM	1.3µM
O=C(NCCNC(=O)c1cc(OCC(F)(F)F)ccc1OCC(F)(F)F)Nc1cccc(C(F)(F)F)c1	?	0	0	0	0	0
O=C(CCCCCCC(=O)Nc1ccc([C@H]2O[C@@H](CSc3nc(-c4ccccc4)c(-c4ccccc4)o3)C[C@@H](c3ccc(CO)cc3)O2)cc1)NO	-	0	-	-	-	-
COc1ccc(C=O)cc1OS(=O)(=O)c1ccc(NC(C)=O)cc1	0	0	?	0	0	0
Cc1ccc(S(=O)(=O)Nc2cc(Cl)c(O)c3ncccc23)cc1	6.3µM	11µM	?	0	2.8µM	0
O=C(NC(c1ccc(Cl)cc1)c1ccsc1)C1CCN(Cc2ccc(Oc3ccccc3)cc2)CC1 (stereo not drawn)	0	0	11.6µM	?	0	14.6µM
Cc1onc(-c2ccccc2)c1C(=O)Nc1ccccc1N1CCOCC1	?	0	0	0	0	0
COc1ccc(-n2nc3c(N4CCC(C(=O)NCc5ccccc5C)CC4)nnc(C)c3c2C)cc1	?	0	16.4µM	0	0	14.6µM
O=C(Nc1nc2c(s1)CN(Cc1ccccc1)CC2)C1CCC1	0	0	0	-	11µM	0
COc1ccccc1Nc1nn2c(=O)c3ccc(C(=O)N4CCCC(C)C4)cc3nc2s1 (stereo not drawn)	0	?	0	32µM!	0	0
CCN(CC)S(=O)(=O)c1ccc2[nH]cc(C(=O)NCCC3=CCCCC3)c(=O)c2c1	?	0	23µM	?	0	?
CC(=O)Nc1ccccc1-c1nc2ccccc2n(CC(=O)Nc2ccc(C)c(Cl)c2)c1=O	?	-	-	-	0	-
SMILES	TGFb inhibitor	ATXN2 expr inh	HT1080 IDH1KD tx	S2 tox	HepG2 tox	HT1080-NT tox
CC(C)(C)c1ccc(CC(=O)N2CCC2(C)C(=O)NCc2ccc(Cl)cc2)cc1 (stereo not drawn)	?	0	26µM	0	0	?
CC(C)(C)c1cc[n+](C2=C([O-])c3ccccc3C(=O)/C2=N\S(=O)(=O)c2ccccc2)cc1	14µM	?	21µM	?	0	?
COc1ccccc1N=Nc1ccc(O)c2ncccc12	?	-	?	16µM	0	?
O=C(NCCc1ccc(Cl)cc1)c1ccc(CS(=O)(=O)Cc2ccccc2F)o1	0	?	-	20µM	0	-
COc1ccc(C2=NN(C(=O)c3cccs3)C(c3ccccc3O)C2)cc1 (stereo not drawn)	13µM	-	0	?	0	0
COc1ccc(O)c(/C=N/NC(=O)c2ccc(N3CCCC3=O)cc2)c1	0	25µM	23µM	0	0	?
COCCN(CC(=O)NC1CCCCC1)C(=O)/C=C/C(=O)c1ccc(OC)cc1O	?	?	?	-	13µM	23µM
COc1ccc(N/C=C2\CCc3ccccc3C2=O)cc1	0	0	?	0	11µM	?
CC1=CC2=NC(=O)/C(=C\c3ccc(-c4cccc(Cl)c4)o3)C(=N)N2O1	0	0	8.2µM	?	0	10µM
CCOc1ccc(-c2nonc2NC(=O)c2oc3cc(Br)ccc3c2C)cc1	7.1µM	0	-	?	0	-
Cc1cc(C(O)c2ncc(-c3ccc(Oc4ccccc4)cc3)[nH]2)ccc1F (stereo not drawn)	?	?	10µM	?	0	18µM
Cc1ccc(NC(=O)c2ccc([N+](=O)[O-])o2)cc1C	?	0	13µM	?	0	26µM
COC(=O)C1=C(C)N(Cc2ccccc2)C(=NCc2cccc(C(F)(F)F)c2)N[C@H]1c1cccc(F)c1	?	32µM	?	-	14µM	?
CC1(C)CC(=O)C=C(c2ccc(-c3ccccc3)cc2)C1=O	0	0	0	?	0	0
CC(=O)N1CCc2c(sc3c2c(=O)n(-c2ccc(C)cc2)c(=O)n3Cc2ccccc2C)C1	0	0	-	?	0	-
O=C(NCCC1=CCCCC1)c1coc(=O)c(Br)c1	?	?	18µM	-	0	7.3µM
COc1ccc(CNC(=O)CCS(=O)(=O)c2ccc(Br)cc2)cc1	0	0	0	0	0	0
O=C1CCc2cc(S(=O)(=O)NC(C(=O)Nc3ccc(F)cc3)c3ccccc3)ccc2N1 (stereo not drawn)	?	0	-	0	0	-
Cn1cc(CNC(=O)C2CCCCC2)cn1	0	0	0	0	0	0
CN1CCN(Cc2nc3ccccc3c(=O)n2Cc2nc(-c3cccc([N+](=O)[O-])c3)cs2)CC1	?	0[11.3 µM]	23µM	0	0	15µM
CNC(=S)NNC(=O)c1sc2cc(C(F)(F)F)cnc2c1-c1ccccn1	0	0	0	0	2.5µM	0
C=C1CC2C(=O)N(Cc3ccccc3)C(C(=O)O)C1N2C(=O)OC(C)(C)C (stereo not drawn)	0	-	-	-	0	-
CCOc1ccccc1NC(=O)CSC1=Nc2ccccc2C2=NC(CC(=O)NC3CCCCC3)C(=O)N12 (stereo not drawn)	0	0	-	?	0	-
O=C(CN1CCN(S(=O)(=O)c2ccc(Br)cc2)CC1)Nc1ccccc1F	0	0	0	0	14µM	0
O=C(/C=C/c1ccnc2ccccc12)c1cccs1	?	0	18.4µM	?	5.62µM	18.4µM
Cc1oc(=O)oc1COC(=O)[C@@H]1N2C(=O)[C@@H](NC(=O)[C@H](N)c3ccccc3)[C@H]2SC1(C)C	-	0	-	0	-	-
O=C(Nc1cccc(S(=O)(=O)Nc2ccc(SC(F)F)cc2)c1)C1CCC1	0	0	0	0	0	15µM

Compound activity from PubChem BioAssay.
